This note sets out measurements from PubChem BioAssay (NCATS).

Several values for one entry are separate records, joined by “and”; a condition that tells them apart may be missing. Equal entries are not always repeated. A number with no mark means an inactive call. Results filed as inconclusive are left out. Where a structure was tested more than once in an assay, its records may differ in their call. Activity calls are given as the source filed them. Unless noted, calls follow the shape of the dose curve; as a rule, active = well fitted curve in the direction sought with a large enough effect; inconclusive = small, poorly fitted or top-dose-only effect, or another doubt; inactive = no such curve, though single readings can be large; an effect the other way counts as inactive or inconclusive.

Test [1] is described as follows: Primary qHTS for inhibitors of nuclear receptor binding SET domain protein 2 (NSD2) in an isogenic RCH-ACV NSD2 p.E1099K mutant (9B) (AID 1645876). Also: nearly all actives have a fitted effect of over 70% in size. Also: potency is read from the fitted curve at half-maximal effect. The settings on record: RCH-ACV NSD2 E1099K (9B) viability, CellTiter-Glo, 72 h; series mostly up to 44.9 µM. For orientation: qHTS replaces the single test concentration by a dilution series.
Test [2] in a line: Primary qHTS for inhibitors of nuclear receptor binding SET domain protein 2 (NSD2) in an RCH-ACV wild type WT cells (2C) (AID 1645877). Also: nearly all actives have a fitted effect of over 70% in size. Also: potency is read from the fitted curve at half-maximal effect. The settings on record: RCH-ACV (leukaemia line) NSD2 WT (2C) viability, CellTiter-Glo, 72 h; series mostly up to 44.9 µM.
The target of test [3] is Phospholipid hydroperoxide glutathione peroxidase GPX4 (Homo sapiens) (UniProt P36969). The test can be described thus: Primary qHTS Assay for Inhibitors of Recombinant Selenoprotein Glutathione Peroxidase 4 (GPX4) (AID 1845192). Also: nearly all actives have a fitted effect of over 65% in size. As to activity change, negative = inhibition: % is scaled to controls: 0 for no effect and ±100 for the full control effect. To be noted: recombinant GPX4, GR-coupled NADPH fluorescence, 15 min; series mostly up to 50 µM. The gist of the method: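 NADPH consumption, followed by fluorescence at 340/450 nm between 0 and 15 min, reports GPX4 activity via coupled glutathione reductase (100 nM). Enzyme 200 nM was pre-exposed to compound 30 min; 0.5 mM cumene hydroperoxide and 1 mM GSH served as substrates.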
Phospholipid hydroperoxide glutathione peroxidase GPX4 (Homo sapiens), sequence (P36969 whole entry, looked up): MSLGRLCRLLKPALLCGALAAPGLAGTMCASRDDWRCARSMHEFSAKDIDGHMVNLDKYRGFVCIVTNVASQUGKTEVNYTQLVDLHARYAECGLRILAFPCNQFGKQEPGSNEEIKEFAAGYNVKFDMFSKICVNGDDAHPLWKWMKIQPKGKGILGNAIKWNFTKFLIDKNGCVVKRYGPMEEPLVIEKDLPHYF

Test [4] has as its target Rap guanine nucleotide exchange factor 3 (Homo sapiens) (UniProt O95398). Briefly: Confirmatory qHTS for antagonist of cAMP-regulated guanine nucleotide exchange factor 3 (EPAC1) (AID 1645880). Also: potency is read from the fitted curve at half-maximal effect; nearly all actives have a fitted effect of over 55% in size. The settings on record: EPAC1 Rap1B-BODIPY-GDP exchange, fluorescence; series mostly up to 115 µM. In a few lines: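 Nucleotide exchange uses 100 nM EPAC1, 250 nM RAP1B-BODIPY-GDP and 50 uM GDP, with compounds in a concentration-titration series. After 5 min at room temperature, fluorescence (480 nm ex/540 nm em) is read every 5 min for 30 min. Data are normalized to control ATA and DMSO.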

For test [5] the target is unchanged. Briefly: Confirmatory qHTS for agonist of cAMP-regulated guanine nucleotide exchange factor 3 (EPAC1) (AID 1645881).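 Also: EPAC1 catalysed release of BODIPY-GDP from Rap1B seen as fluorescence loss; nearly all actives have a fitted effect of over 75% in size.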 The settings on record: EPAC1 Rap1B BODIPY-GDP exchange fluorescence, 100% = cAMP control response; series mostly up to 154 µM.
In test [6] the target is Rap guanine nucleotide exchange factor 4 (Homo sapiens) (UniProt Q8WZA2). Briefly: Confirmatory qHTS for agonist of cAMP-regulated guanine nucleotide exchange factor 4 (EPAC2) (AID 1645884).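 Also: nucleotide exchange releases bodipy-GDP from Rap1 and this lowers its fluorescence; % is scaled to controls: 0 for no effect and ±100 for the full control effect; nearly all actives have a fitted effect of over 65% in size.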 To be noted: EPAC2 GEF activity, Rap1B-BODIPY-GDP fluorescence, percent relative to cAMP agonist control; series mostly up to 154 µM.
Rap guanine nucleotide exchange factor 4 (Homo sapiens), sequence (Q8WZA2 whole entry, looked up): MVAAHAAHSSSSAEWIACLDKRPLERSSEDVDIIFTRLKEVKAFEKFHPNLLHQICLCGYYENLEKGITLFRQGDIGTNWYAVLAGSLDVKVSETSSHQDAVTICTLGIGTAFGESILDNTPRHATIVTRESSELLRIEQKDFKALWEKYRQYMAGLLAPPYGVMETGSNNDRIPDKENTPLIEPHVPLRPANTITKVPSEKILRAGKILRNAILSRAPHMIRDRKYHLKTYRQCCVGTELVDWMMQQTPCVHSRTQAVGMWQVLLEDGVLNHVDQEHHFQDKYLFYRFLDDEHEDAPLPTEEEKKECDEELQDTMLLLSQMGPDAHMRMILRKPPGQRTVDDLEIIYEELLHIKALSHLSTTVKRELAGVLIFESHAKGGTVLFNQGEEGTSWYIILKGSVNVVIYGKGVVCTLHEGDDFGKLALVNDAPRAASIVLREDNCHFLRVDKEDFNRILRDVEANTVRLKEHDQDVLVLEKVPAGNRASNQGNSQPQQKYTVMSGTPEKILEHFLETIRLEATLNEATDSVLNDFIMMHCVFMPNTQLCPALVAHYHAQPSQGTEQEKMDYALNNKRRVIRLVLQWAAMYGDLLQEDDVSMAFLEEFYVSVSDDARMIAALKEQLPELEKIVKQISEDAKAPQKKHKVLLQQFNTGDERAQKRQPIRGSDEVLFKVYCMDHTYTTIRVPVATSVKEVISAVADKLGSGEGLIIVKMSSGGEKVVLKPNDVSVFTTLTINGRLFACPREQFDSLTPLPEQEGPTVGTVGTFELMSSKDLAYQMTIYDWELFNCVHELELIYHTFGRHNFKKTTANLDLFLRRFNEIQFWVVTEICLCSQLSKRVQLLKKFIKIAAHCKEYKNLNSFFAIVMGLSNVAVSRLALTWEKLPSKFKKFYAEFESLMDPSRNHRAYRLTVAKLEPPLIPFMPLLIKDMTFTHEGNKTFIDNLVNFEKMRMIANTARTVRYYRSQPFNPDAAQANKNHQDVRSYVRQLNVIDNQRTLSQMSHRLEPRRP
Test [7] has the same target. Briefly: Confirmatory qHTS for antagonist of cAMP-regulated guanine nucleotide exchange factor 4 (EPAC2) (AID 1645885). Also: nearly all actives have a fitted effect of over 25% in size. Also: potency is read from the fitted curve at half-maximal effect. As to activity change, negative = inhibition: % is scaled to controls: 0 for no effect and ±100 for the full control effect. To be noted: EPAC2 Rap1B-BODIPY-GDP exchange fluorescence, biochemical; series mostly up to 114 µM.
A short description of test [8]: NCATS anti-infectives library activity on HEK293 viability as a counter-qHTS vs the C. elegans viability qHTS (AID 1745854).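 Also: HEK293 cells exposed to compounds for 24 hr before the viability read; % is scaled to controls: 0 for no effect and ±100 for the full control effect.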 To be noted: HEK293 viability counter-screen; series mostly up to 41.8 µM. The gist of the method:
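Cytotoxicity in human HEK293 cells is measured by ATP-dependent CellTiter-Glo luminescence following a 24 hr incubation with titrated library compounds at 37C. Top final concentration is 41.7 uM.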

For test [9], the target named is Glutathione peroxidase 1 (Homo sapiens) (UniProt P07203). Briefly: Primary qHTS Assay for Inhibitors of Recombinant Selenoprotein Glutathione Peroxidase 1 (GPX1) (AID 1845191). Also: nearly all actives have a fitted effect of over 65% in size. To be noted: recombinant GPX1, GR-coupled NADPH fluorescence, 15 min; series mostly up to 48.8 µM. The gist of the method: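 10 nM GPX1 + cpd, 30 min RT; start w/ 1 mM GSH, 0.5 mM cumene hydroperoxide, 0.5 mM NADPH, 100 nM GR, 0.01% BSA; buffer 50 mM Tris-HCl pH 7.5, 2 mM EDTA, 150 mM NaCl; Fl 340/450, 0 & 15 min.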
Glutathione peroxidase 1 (Homo sapiens), sequence (P07203 whole entry, looked up): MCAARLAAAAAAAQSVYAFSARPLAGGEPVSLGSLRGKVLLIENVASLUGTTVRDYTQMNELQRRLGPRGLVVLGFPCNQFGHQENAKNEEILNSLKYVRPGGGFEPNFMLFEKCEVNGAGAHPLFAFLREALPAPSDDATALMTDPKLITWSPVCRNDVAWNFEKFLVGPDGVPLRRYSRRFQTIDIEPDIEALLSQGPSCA

Test [10] has as its target Rap guanine nucleotide exchange factor 3 (Homo sapiens) (UniProt O95398). The test can be described thus: Counterscreen qHTS for antagonist of cAMP-regulated guanine nucleotide exchange factor 3 (EPAC1) (AID 1645888).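 Also: fluorescence loss as bound BODIPY-GDP is released from Rap1B; % of control where 0% means no effect.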 To be noted: Rap1B-BODIPY-GDP nucleotide exchange, fluorescence; series mostly up to 30.8 µM. In a few lines: (§1)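 Rap1B-BODIPY-GDP 250 nM + GDP 50 uM; cpds 7-pt, final 9.74 nM–152 uM (activator mode) or from 7.32 nM upwards (inhibitor mode); RT; FI 480/540 nm at 5 and 30 min, then ± cAMP, reread.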

Test [11] shares this target. Briefly: Counterscreen qHTS for agonist of cAMP-regulated guanine nucleotide exchange factor 3 (EPAC1) (AID 1645889). Also: % of control where 0% means no effect; nearly all actives have a fitted effect of over 40% in size. To be noted: EPAC1 Rap1B-BODIPY-GDP exchange, fluorescence; series mostly up to 30.8 µM. In a few lines: as §1
A general note: Counterscreens check selectivity or assay interference.

Test [12] concerns the target Luciferin 4-monooxygenase (Photinus pyralis) (UniProt P08659). The test can be described thus: Primary firefly luciferase (FLuc) qHTS assay for identification of artifact compounds. (AID 1845220). Also: nearly all actives have a fitted effect of over 60% in size.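 As to activity change, negative = inhibition: plate controls were DMSO vehicle for no effect and no enzyme for full effect.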 The settings on record: purified firefly luciferase, luminescence, 5 min; series mostly up to 54.1 µM. The gist of the method:
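Cell-free, 1536-well qHTS. Buffer pH 7.6 with 0.01% Tween-20 and 0.05% BSA; 10 uM D-luciferin, 10 uM ATP; 10 nM P. pyralis luciferase; luminescence after 5 min.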

Test [13] is described as follows: NCATS anti-infectives library activity on the primary C. elegans qHTS viability assay (AID 1745855; calls by dose curve). The settings on record: C. elegans worm area imaging, day 7; at 41.8 µM (top of the series) unless noted. In a few lines:
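Viability is taken from GFP fluorescence of PE254-GFP-FLuc C. elegans imaged by laser cytometry over 7 days. Ten L1 worms per well grow at 21 °C on TOP10 E. coli capsules with titrated compound; levamisole marks toxicity.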

Rap guanine nucleotide exchange factor 3 (Homo sapiens), sequence (O95398 whole entry, looked up): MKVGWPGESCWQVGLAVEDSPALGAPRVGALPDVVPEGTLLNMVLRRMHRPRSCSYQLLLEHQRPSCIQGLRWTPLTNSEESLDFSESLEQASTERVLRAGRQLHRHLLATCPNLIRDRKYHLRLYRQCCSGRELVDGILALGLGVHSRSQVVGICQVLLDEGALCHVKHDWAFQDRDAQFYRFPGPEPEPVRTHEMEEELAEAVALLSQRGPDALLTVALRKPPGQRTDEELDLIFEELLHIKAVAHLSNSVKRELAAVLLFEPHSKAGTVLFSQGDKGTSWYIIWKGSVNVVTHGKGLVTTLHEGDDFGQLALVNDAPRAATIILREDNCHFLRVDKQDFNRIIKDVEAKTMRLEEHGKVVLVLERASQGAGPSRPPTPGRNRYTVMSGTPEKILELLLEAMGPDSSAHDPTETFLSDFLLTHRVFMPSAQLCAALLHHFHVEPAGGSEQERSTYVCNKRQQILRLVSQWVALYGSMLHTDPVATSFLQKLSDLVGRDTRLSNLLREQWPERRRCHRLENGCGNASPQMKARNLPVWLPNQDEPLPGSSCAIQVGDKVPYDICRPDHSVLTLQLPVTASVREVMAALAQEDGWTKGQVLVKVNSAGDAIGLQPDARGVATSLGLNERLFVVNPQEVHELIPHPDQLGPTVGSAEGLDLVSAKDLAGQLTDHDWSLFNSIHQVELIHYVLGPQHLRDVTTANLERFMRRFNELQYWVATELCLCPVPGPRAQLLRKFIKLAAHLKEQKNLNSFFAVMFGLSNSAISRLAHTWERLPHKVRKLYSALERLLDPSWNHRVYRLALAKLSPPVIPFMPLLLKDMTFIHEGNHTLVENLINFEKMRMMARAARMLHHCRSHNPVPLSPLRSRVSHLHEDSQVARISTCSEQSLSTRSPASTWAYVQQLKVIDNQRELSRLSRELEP

Turning to `O=C(O)CCNC(=O)c1ccccc1`, the Potency result in test [1], in test [2] and in test [3] was “inactive” each time.

For `CC1(COc2ccc(CC3SC(=O)NC3=O)cc2)CCCCC1` (stereo not given), the Potency in test [4] is 49.8 µM (active); in test [7], 44.1 µM (active). Further, the compound was called inactive in [5] and in test [6].

Regarding `C=C[C@H]1CN2CC[C@H]1C[C@@H]2[C@@H](O)c1ccnc2ccc(OC)cc12`, the Potency entry in test [2], in test [9] and in test [3] was “inactive” throughout. Moreover, in test [8], the outcome was inactive.

On to `CCc1oc2ccccc2c1C(=O)c1cc(Br)c(O)c(Br)c1`, for which the Potency was 39.5 µM (active) and 39.8 µM (active) in [4]; 27.8 µM (active) in test [7]. Also, the compound was classed as inactive in test [5], in test [6], in [10] and in test [11]. Moreover, the activity change, negative = inhibition in test [7] was -17.2% [at 12.7 µM].

Turning to `Oc1ccc(Cl)cc1Cc1cc(Cl)ccc1O`, the Potency in test [2] was 18.8 µM (active); in test [7], 35 µM (active). In addition, the compound was called inactive in [5]. Besides, the Potency entry in test [3] was “inactive”.

Take `CC(=O)Nc1ccc(S(=O)(=O)Nc2ccc([N+](=O)[O-])cc2)cc1`: the Potency entry in [1], in test [2] and in test [3] was “inactive” each time.

Turning to `CC(C)=CCOc1ccc(/C=C/C(=O)c2ccc(OCC=C(C)C)cc2OCC(=O)O)cc1`, the results for the Potency in test [4] and in test [7] were 49.8 µM (active) and 39.3 µM (active), respectively. Besides, the compound was called inactive in test [5] and in test [6].

Consider `NS(=O)(=O)c1cc(C(=O)O)cc(N2CCCC2)c1Oc1ccccc1`, for which the Potency result in test [1] and in test [3] was “inactive” throughout.

In the case of `N[C@H](C(=O)O)[C@@H](O)c1ccc(O)c(O)c1`, the Potency entry in [1], in test [9] and in [3] was “inactive” each time.

Take `NS(=O)(=O)Cc1noc2ccccc12`: the Potency entry in test [2], in [9] and in test [3] was “inactive” each time.

For `CN1CCC(OC(c2ccccc2)c2ccccc2)CC1`, the Potency entry in test [1] and in test [3] was “inactive” each time.

For the compound `O=C(CCCN1CC=C(n2c(=O)[nH]c3ccccc32)CC1)c1ccc(F)cc1`, the Potency result in test [1], in test [2] and in test [3] was “inactive” in each case. Also, the result in test [12] was inactive.

Consider `Cc1ccc(O)c([C@H](CCN(C(C)C)C(C)C)c2ccccc2)c1`, for which the Potency in test [1] is 21.1 µM (active). The Potency result in test [9] and in test [3] was “inactive” each time.

Take `CCOc1ccccc1C(N)=O`: the Potency in test [1] is 18.8 µM (active). Also, in [3], the Potency result is “inactive”.

Turning to `O=C1[C@H](CC[C@H](O)c2ccc(F)cc2)[C@@H](c2ccc(O)cc2)N1c1ccc(F)cc1`, in test [1], the Potency was 23 µM (active). Further, the Potency result in test [9] and in test [3] was “inactive” throughout. Besides, in test [12], the outcome was inactive.

On to `CN(C)CCC[C@@]1(c2ccc(F)cc2)OCc2cc(C#N)ccc21`, for which the Potency result in test [1] and in test [9] was “inactive” in each case.

As to `C[C@H]1[C@H]2CC[C@H]3[C@@H]4CC=C5C[C@@H](N(C)C)CC[C@]5(C)[C@H]4CC[C@]23CN1C`, the activity change, negative = cytotoxicity in test [8] is -25.4% [at 8.35 µM].

With `O=C(Nc1cccc(C2=NCCN2)c1)Nc1cccc(C2=NCCN2)c1`, in [1], the Potency was 10.3 µM (active). Besides, the Potency result in test [9] and in [3] was “inactive” throughout.

In the case of `CCc1oc2ccccc2c1C(=O)c1cc(I)c(O)c(I)c1`, the outcome in test [5] and in test [6] was inactive. Also, in test [7], the Potency is 27.8 µM (active). For the same compound, the Potency result in test [9] was “inactive”.

For the compound `CCNC(=O)/C=C/c1cccc(Br)c1`, the Potency entry in test [2] was “inactive”.

Consider `OC[C@H]1O[C@@H](Oc2ccc(O)cc2)[C@H](O)[C@@H](O)[C@@H]1O`, for which the outcome in test [13] was “inactive [at 83.3 µM]”.

On to `C=C[C@H]1CN2CC[C@H]1C[C@H]2[C@H](O)c1ccnc2ccc(OC)cc12`, for which, in test [12], the result was inactive.
